For 40 molecules, Percent Effect results are on record in ChEMBL document CHEMBL3988442, “University of Dundee, Small-Polar-MMV Screening Library” (2021).

In this assay the target is Chromo domain-containing protein 1 (Saccharomyces cerevisiae (strain ATCC 204508 / S288c) (Baker's yeast)) (UniProt P32657). The assay can be described thus: ScCHD-1 Enzyme Inhibition Assay. The assay is classed as functional. Details: scale not given: in the data most compounds retested in dose-response had high values. To be noted: 30 µM.
Sequence of Chromo domain-containing protein 1 (Saccharomyces cerevisiae (strain ATCC 204508 / S288c) (Baker's yeast)) (P32657 whole entry, the tested form may be a part): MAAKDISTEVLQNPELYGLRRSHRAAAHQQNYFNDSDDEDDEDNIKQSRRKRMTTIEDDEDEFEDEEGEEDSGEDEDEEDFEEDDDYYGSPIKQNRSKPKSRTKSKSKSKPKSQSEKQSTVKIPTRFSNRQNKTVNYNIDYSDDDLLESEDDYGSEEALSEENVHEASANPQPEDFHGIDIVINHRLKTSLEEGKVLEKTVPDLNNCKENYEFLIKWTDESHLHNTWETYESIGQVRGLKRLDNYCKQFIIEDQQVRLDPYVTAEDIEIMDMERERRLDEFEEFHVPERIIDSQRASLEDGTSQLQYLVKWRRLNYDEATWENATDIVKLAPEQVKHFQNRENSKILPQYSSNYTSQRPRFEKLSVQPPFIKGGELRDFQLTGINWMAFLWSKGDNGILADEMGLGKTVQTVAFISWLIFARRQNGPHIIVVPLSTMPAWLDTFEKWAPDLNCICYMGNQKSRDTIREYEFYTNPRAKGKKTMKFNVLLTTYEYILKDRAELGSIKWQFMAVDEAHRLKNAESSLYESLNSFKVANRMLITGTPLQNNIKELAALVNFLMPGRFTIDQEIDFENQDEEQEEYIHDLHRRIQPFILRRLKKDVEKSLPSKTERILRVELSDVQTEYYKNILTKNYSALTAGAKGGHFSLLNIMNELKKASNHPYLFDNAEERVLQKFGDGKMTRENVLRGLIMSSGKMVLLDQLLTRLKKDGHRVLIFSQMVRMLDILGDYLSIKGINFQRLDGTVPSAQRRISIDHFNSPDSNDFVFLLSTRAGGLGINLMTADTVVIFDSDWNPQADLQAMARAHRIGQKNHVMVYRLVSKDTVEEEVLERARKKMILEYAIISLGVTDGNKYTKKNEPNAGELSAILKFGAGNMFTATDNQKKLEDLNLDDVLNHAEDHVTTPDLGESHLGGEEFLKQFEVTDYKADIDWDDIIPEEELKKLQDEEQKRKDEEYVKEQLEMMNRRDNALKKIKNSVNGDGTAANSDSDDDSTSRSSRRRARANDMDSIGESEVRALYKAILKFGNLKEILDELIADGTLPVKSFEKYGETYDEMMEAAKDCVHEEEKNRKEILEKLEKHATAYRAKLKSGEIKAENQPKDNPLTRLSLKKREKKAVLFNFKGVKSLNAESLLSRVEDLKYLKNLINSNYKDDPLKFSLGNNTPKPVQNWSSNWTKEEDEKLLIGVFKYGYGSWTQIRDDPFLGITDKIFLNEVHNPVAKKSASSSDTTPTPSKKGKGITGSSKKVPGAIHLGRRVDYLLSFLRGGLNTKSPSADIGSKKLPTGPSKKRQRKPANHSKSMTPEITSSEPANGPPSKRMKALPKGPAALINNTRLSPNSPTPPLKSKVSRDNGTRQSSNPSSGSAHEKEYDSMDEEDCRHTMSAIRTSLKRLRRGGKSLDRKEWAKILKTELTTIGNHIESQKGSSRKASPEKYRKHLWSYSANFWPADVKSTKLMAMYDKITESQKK
Regarding `CN(Cc1ccsc1)C(=O)c1cccc(S(=O)(=O)NC(C)(C)C)c1`, the Percent Effect was -7.59%.
For `Clc1snnc1CN1CCCCC1Cn1cncn1` (stereo not given), the Percent Effect was -4.67%.
The figure for `O=C(CC1CC1)N1CCC2(CC1)CN(c1ncccn1)CCO2` is -7.95%.
Consider `CC(C)c1noc(CCC(=O)NC(C)c2nnc3n2CCCCC3)n1` (stereo not given), for which the Percent Effect is 80%.
The value for `CC1c2ncc(COc3cccnc3)n2CCN1C(=O)Cc1ccco1` (stereo not given) was 0.38%; that for `COc1cccc(CN(C)S(=O)(=O)N2CCOCC2)c1` was -6.9%.
As for `Cc1ccc(S(=O)(=O)NC2CNC(=O)C2)cc1C` (stereo not given), the Percent Effect was -3.53%.
With `COCC(O)CN(C)C(=O)NC1CCN(Cc2ccccn2)CC1` (stereo not given), the Percent Effect is -8.51%.
The value for `O=C(NCc1ccco1)[C@H]1C[C@H]2OCC[C@H]2N(S(=O)(=O)C2CC2)C1` was -8.9%; that for `Cc1ncsc1CN1C[C@@H](OCC2CC2)[C@H]2OCCC[C@H]21` was -8.25%; that for `COc1ccc(C2Nc3ccccc3C3=NCCCN32)cc1OC` (stereo not given) was -8.33%.
In the case of `O=C(NC[C@]12COC[C@H]1CN(Cc1nccs1)C2)N1CCCC1`, the Percent Effect is -5.18%.
The figure for `CC(C)c1cc(NC(=O)c2ccc(NC3CC3)nc2)[nH]n1` is -8.09%.
The value for `O=C(c1cnc(C2CC2)s1)N1CCCC(n2cccn2)C1` (stereo not given) was -5.53%.
On to `O=C1N(c2ccc(Br)cc2)Cc2nc(=O)[nH]n21`, for which the Percent Effect is -11.8%.
Take `COc1ccc(C(=O)N(Cc2cnn(C)c2)C(C)C)cc1Br`: the Percent Effect is -4.6%.
The value for `CCCc1cc(C(=O)N(C)Cc2cccc3ncccc23)n(C)n1` was -8.05%.
For the molecule `Cc1nc(CN2C[C@@H]3CN(C(=O)C4CC4)C[C@@H]3C2=O)cs1`, the Percent Effect is -6.89%.
The figure for `Cc1ccc(NC(=O)NCCCc2n[nH]c(N)c2C#N)cc1` is -3.94%.
The value for `CS(=O)(=O)NCC(=O)NC1CCc2nccn2C1` (stereo not given) was -13.2%.
Consider `CCCN(CC(=O)NC)C(=O)c1ccc(-c2ccsc2)nc1C`, for which the Percent Effect was determined as 91%.
The value for `Cc1ccc(C(=O)N2CCc3c(CNS(C)(=O)=O)cncc3C2)o1` was -7.04%; that for `Cc1cnn(CCC(=O)N2CCOC(c3nc(C(C)(C)C)n[nH]3)C2)c1` (stereo not given) was -1.3%.
For the molecule `COc1cc(C)nc(N2CCN(C(=O)c3ccccc3C)CC2)n1`, the Percent Effect was -18.4%.
The figure for `COCC1CC2(CCN(C(=O)c3cccn3C)CC2)CN1C(C)C` (stereo not given) is -4.39%; for `Cc1cc(C(=O)N2C[C@@H]3COC[C@]3(c3nnc(C4CC4)o3)C2)on1` it is -9%; for `CCOc1nnc(CN2CCC(N(C)Cc3noc(C)n3)C2)s1` (stereo not given) it is -8.06%.
For `Cc1cnc(CN(C)C2CCN(CC(=O)Nc3c(C)n[nH]c3C)C2)o1` (stereo not given), the Percent Effect was -4.79%.
In the case of `CNC(=O)C1CCN(C(=O)CCn2cccn2)CC1`, the Percent Effect is 6.84%.
The figure for `COCCNC(=O)[C@@H]1CC[C@@H]2[C@@H](CCN2Cc2cnn(C)c2)O1` is -7.85%; for `Cc1cc(C)n(CC2CCCN2C(=O)CCCc2ccccn2)n1` (stereo not given) it is -3.06%.
In the case of `Cc1nccc(-c2cccc(NCC(=O)N3CCNC3=O)c2)n1`, the Percent Effect was -9.15%.
The value for `O=C(c1cnco1)N1CCCC(Cc2cccc3ncccc23)C1` (stereo not given) was -18.8%.
The value for `O=C(NCC(=O)N1CCCCC1)c1ccc(Cl)cc1I` was -1.27%; that for `Cc1cncc(C2CCCN(C(=O)c3scnc3C)C2)n1` (stereo not given) was -22.3%; that for `COC1CCN(C(=O)Cc2csc(-c3ncccn3)n2)CC1` was -5.39%.
The figure for `CC(C)Cc1noc(CN2CCOC(Cn3cncn3)C2)n1` (stereo not given) is -0.689%; for `Cc1nc(C)n(C2CCCN(C(=O)c3ccccc3C)C2)n1` (stereo not given) it is -10%; for `CCCc1ncc(C(=O)N2CCOC(c3nc(C)n[nH]3)C2)s1` (stereo not given) it is 9.76%.
Take `Cc1ccsc1[C@@H]1CCN(C(=O)c2cc3ccccc3[nH]2)C[C@H]1O`: the Percent Effect was found to be 2.93%.
